Results taken from PubChem BioAssay AID602274 (Sanford-Burnham Center for Chemical Genomics, 2012).
In all, about 360,000 compounds went through this assay and about 160 (0.044%) were called active. Rule as the data show it: active = survival enhancement above about 18%; inactive = the rest. The list comes from a sample in which actives are over-represented; it also holds similar structures and randomly drawn compounds.

assay: enhancers of single-cell hiPSC survival, primary screen, ATPlite luminescence (AID 602274); conditions: at 20 µM, hits give high values, 100% = ROCK inhibitor wells, 0% = DMSO;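 also: cells exposed to compounds for 16 hours before the ATP read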

Row | Structure (SMILES) | survival enhancement
1 | COc1cccc(CNC(=O)CN2C(=O)NC(Cc3ccccc3)(c3ccccc3)C2=O)c1 (centres undefined) | -1.1% (inactive)
2 | COC(=O)C1=C(C)N(C)C(=S)NC1c1cc(OC)ccc1OC (centres undefined) | -1.1% (inactive)
3 | CN(C)N(C)C(=O)C(O)(c1ccccc1)c1ccccc1 | -0.9% (inactive)
4 | O=c1[nH]cccc1-c1nc2ccccc2n1Cc1ccc(Cl)cc1 | 1.9% (inactive)
5 | COc1ccc(CCNC(=O)CN2C(=O)COc3ccc(S(=O)(=O)N4CCCC4)cc32)cc1OC | 0.4% (inactive)
6 | CCOc1cc(/C=C/C(=O)OCC(=O)NCCN2C(=O)CSC2=O)ccc1OCC(C)C | 3% (inactive)
7 | COC(=O)C1NN=C(C(=O)c2ccc(Br)cc2)C1c1cccc(Br)c1 (centres undefined) | 2.6% (inactive)
8 | O=[n+]1c2c(n([O-])c3cc(Br)ccc31)CCC2 | 3.1% (inactive)
9 | N#C/C(=C(\O)C(F)(F)F)c1nnc2n1CCCCC2 | 2% (inactive)
10 | CCC(=O)c1ccc(OCC(O)CN2C(=O)NC(C)(C)C2=O)cc1 (centres undefined) | 0.2% (inactive)
11 | O=C(NCc1ccccc1)C1=C[C@@H](c2ccccc2)C[C@@H](OCCCCO)O1 | -2.5% (inactive)
12 | Cc1cc(=O)n2nc(N3CCCC(C(=O)NCCC4=CCCCC4)C3)sc2n1 (centres undefined) | 1.7% (inactive)
13 | Cc1nc2ccccc2nc(=O)c1NNc1ccc([N+](=O)[O-])cc1 | -1.5% (inactive)
14 | CC1(C)COC(c2cccn2Cc2ccccc2Cl)=N1 | 4.1% (inactive)
15 | CN1C(=O)[C@H]2[C@@H](C3CC3)N3C(=O)CN(Cc4ccccc4)C(=O)[C@@]3(C)[C@H]2C1=O | -2.2% (inactive)
16 | CC(=O)OCCN(CCCn1c(-c2ccncc2)nc2ccccc21)c1nc(-c2ccc(C)cc2)cs1 | 0.8% (inactive)
17 | COc1ccccc1NC(=O)C(C)OC(=O)CC1CCCC1 (centres undefined) | -0.5% (inactive)

Row | Structure (SMILES) | survival enhancement
18 | Cc1ccc(Cl)c(OCC(=O)N(C)CC(=O)Nc2ccc(N3CCOCC3)cc2)c1 | 0% (inactive)
19 | Cc1c(C=O)c2ccccn2c1C(=O)c1ccncc1 | 0.1% (inactive)
20 | CCOc1ccc(OCC)c(-c2c(=O)n(OCc3ccc(Cl)cc3)c3ccccc3[n+]2[O-])c1 | 0% (inactive)
21 | C=CCSc1nc(Cc2ccc(Cl)cc2)nc2ccccc12 | -1.7% (inactive)
22 | CCOC(=O)c1ccn(-c2nc(-c3ccco3)cc(C(F)(F)F)n2)n1 | -0.8% (inactive)
23 | O=C(c1cccs1)N1C[C@H](n2cc(C3CC3)nn2)[C@@H](O)C[C@@H]1c1ccccc1 | -0.3% (inactive)
24 | OCCC1CN(Cc2ccc3nsnc3c2)CCN1C1CCCC1 (centres undefined) | 1.5% (inactive)
25 | CN(C)S(=O)(=O)c1ccc(N2CCCC2)c(C(=O)Nc2ccc(Br)cc2F)c1 | -0.6% (inactive)
26 | O=C1CC2(CCCC2)C(=O)N1CN1CCN(S(=O)(=O)c2ccc(F)cc2F)CC1 | -0.8% (inactive)
27 | COC(=O)C1=C(C)N(C)C(C)=C(C(=O)OC)C1c1cccc(Br)c1 | 19.8% (active)
28 | CC(C)CCOc1ccc(C(=O)Nc2cc(S(=O)(=O)N3CCOCC3)ccc2N2CCOCC2)cc1 | -2.4% (inactive)
29 | CCc1ccc([C@@H]2CC(=O)[C@@H]3CN(S(=O)(=O)c4ccc(C)cc4)[C@H](c4ccc(Cl)cc4)C[C@@H]3N2S(=O)(=O)c2ccc(C)cc2)cc1 | 0.5% (inactive)
30 | OC[C@@H]1CN(Cc2ccc(Cl)cc2)C[C@H](n2cnc3c(NCc4ccncc4)ncnc32)O1 | 0.8% (inactive)
31 | CCN(CC)c1ccc(NC(=O)c2ccc(=O)[nH]c2)cc1S(=O)(=O)Nc1ccc(OC)cc1 | 1.7% (inactive)
32 | COc1ccc(S(=O)(=O)N(CCCN2CCCC2=O)Cc2cc3c(C)ccc(C)c3[nH]c2=O)cc1 | -2.2% (inactive)
33 | C/C(=N\NS(=O)(=O)c1ccccc1)c1c(O)cc(C)oc1=O | -0.4% (inactive)
34 | COc1ccc(C(=O)NNC(=O)c2cnccn2)cc1[N+](=O)[O-] | -1.9% (inactive)
